# Bioassay records as filed in PubChem BioAssay.
# Sampled rows, rich in hits. Any-hit rate of the full collection: about 21%.
# CYP2C19 inhib = human CYP2C19 inhibition. P33261. CYP2C19 Supersomes, luciferin-H EGE luminescence, 30 min. inhibition, % at 5 µM. 96,000 tested, 21% active. AID 778;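 active = CYP2C19 inhibition above a set limit at 5 µM in the primary screen, cut at about 50% in these data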;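 also: plate controls were negative control wells for no effect and 2.5 mM tranylcypromine positive control for full effect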
# MRP-1 activ = MRP-1 activation | AID 799 | H69AR cells + doxorubicin, viability rescue, CellTiter-Glo | 140,000 tested, 0.61% active | viability increase, % at 10 µM;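 active = viability gain under doxorubicin at or above a set limit, the compound median plus 3 SD, cut at about 4.7% in these data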;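 also: MRP-1 overexpressing cells given doxorubicin 25 µM after compound pretreatment; 18-22 h compound pretreatment then 72 h with doxorubicin before readout; 0% = doxorubicin-only wells and 100% = vehicle-treated cells without doxorubicin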
# CYP2C19 activ = activators of human cytochrome P450 2C19; P33261; recombinant CYP2C19, luciferin-H EGE luminescence; active compounds read high; 0 = fully inhibited enzyme, 1 = untreated enzyme; activation factor at 5 µM; 96,000 tested, under 10 active;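 active = activation factor of at least 2 at 5 µM in the primary screen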;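 also: 0 = wells with 2.5 mM tranylcypromine and 1 = vehicle-only wells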
# CYP2C9 act = CYP2C9 (human) activation. activation factor at 5 µM. AID 1024. 96,000 tested, 1.4% active. P11712. recombinant CYP2C9, luciferin-H conversion, luminescence; active compounds read high; factor 1 = untreated enzyme, 0 = blocked;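 active = activation factor of 2 or more for CYP2C9 at a 5 µM dose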;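 also: 0 = sulfaphenazole-blocked wells and 1 = vehicle-only wells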
# Target sequence (P11712 whole entry, looked up): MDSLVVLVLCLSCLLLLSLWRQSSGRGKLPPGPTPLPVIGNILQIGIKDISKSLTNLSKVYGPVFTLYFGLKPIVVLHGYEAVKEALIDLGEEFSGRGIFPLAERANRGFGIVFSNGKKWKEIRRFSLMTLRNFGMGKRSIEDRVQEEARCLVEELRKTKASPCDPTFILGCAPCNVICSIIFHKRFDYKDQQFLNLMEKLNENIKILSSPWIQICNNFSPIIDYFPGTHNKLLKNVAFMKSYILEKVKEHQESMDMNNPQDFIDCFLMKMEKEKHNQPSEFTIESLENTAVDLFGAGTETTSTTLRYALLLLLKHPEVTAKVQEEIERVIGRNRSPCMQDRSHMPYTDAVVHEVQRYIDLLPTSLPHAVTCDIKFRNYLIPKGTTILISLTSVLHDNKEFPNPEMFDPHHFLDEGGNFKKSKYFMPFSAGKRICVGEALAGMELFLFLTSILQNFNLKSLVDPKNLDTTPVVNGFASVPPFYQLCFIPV
# CYP2C9 inhib = human CYP2C9 inhibition; P11712; CYP2C9 Supersomes, luciferin-H conversion, luminescence; inhibition, % at 5 µM; 96,000 tested, 20% active; AID 777;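 active = blocking of liver enzyme CYP2C9 beyond about 50% at 5 µM, limit read from the data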
# MRP reversal = compounds reversing MRP-mediated drug resistance; H69AR cells + 2 uM doxorubicin, CellTiter-Glo, 72 h; differential viability (reversal), % at 10 µM; 85,000 tested, 0.04% active; AID 602;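 active = viability drop by adding the cancer drug above about 55%, with treated viability meeting a 40% cutoff, limit read from the data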;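 also: viability without doxorubicin minus viability with 2 µM doxorubicin for each compound; larger differential means the compound sensitizes cells more to doxorubicin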
# * = called active by the depositor; nt = no result given.
SMILES,CYP2C19 inhib,MRP-1 activ,CYP2C19 activ,CYP2C9 act,CYP2C9 inhib,MRP reversal
CCCn1c(=O)c2ccccc2n2c(SCc3cc(=O)oc4ccc5ccccc5c34)nnc12,nt,-3,nt,nt,nt,nt
COc1cc(OC)cc(C(=O)N2CCN(Cc3cccc(F)c3)CC2)c1,98*,-1,0,1.3,-32,7
CC(C)(C)S(=O)(=O)c1c(C(=O)O)cccc1C(=O)O,-22,0,1.2,1.2,-20,-3
N#Cc1c(Cl)cccc1-n1ccnc1,41,-1,0.6,0.5,51*,nt
CN(C)C(=O)c1c2c(nc3ccccc13)-c1ccccc1CC2,11,-2,0.9,0.8,23,nt
CCNc1nc(ON=C(C)C)nc(N(C)C)n1,nt,-3,nt,nt,nt,nt
O=C(NCC1CCCO1)c1csc2c1CCCC2 (stereo unspecified),0,0,1,1.5,-47,4
CC1Cc2ccccc2N1C(=O)CN1C(=O)CN(C)C(=O)c2ccccc21 (stereo unspecified),-8,-1,1.1,1.3,-31,-2
CC(=O)Nc1nonc1-n1nnc(C(=O)NCc2ccccc2)c1C,83*,0,0.2,0.3,70*,1
Cc1cc2c(cc1C)N(C(=O)CSC1=NCCS1)C(C)(C)c1ssc(=S)c1-2,78*,-1,0.2,0.3,70*,nt
O=C(CNCCCO)Nc1cc(C(F)(F)F)cc(NC(=O)CNCCCO)c1Cl,nt,-1,nt,nt,nt,nt
N#Cc1ccccc1OCC(=O)Nc1c(C(=O)C2CC2)oc2ccccc12,23,-4,0.8,0.6,38,-11
COc1ccc(OC)c(S(=O)(=O)N(C)CC(=O)O)c1,10,-3,0.9,0.9,8,-5
Cc1nn(Cc2c(Cl)cccc2Cl)c(C)c1N,nt,-1,nt,nt,nt,-10
COc1ccccc1NS(=O)(=O)c1ccc(O)cc1,86*,-1,0.1,2.3*,-126,nt
Nc1nc2n(n1)C(c1cccs1)CC(c1ccc(Br)cc1)N2 (stereo unspecified),66*,5.8*,0.3,0.7,27,21
CN(C)/C=N/c1c(C#N)cnn1-c1ccccc1,46,-1,0.5,1.2,-16,16
CN1CCN(S(=O)(=O)c2ccc3c(c2)OCCO3)CC1,46,0,0.5,1.2,-22,3
COC(=O)C1=C(C)NC(=O)CC1c1ccc(C(=O)OC)cc1 (stereo unspecified),21,-1,0.8,0.9,13,-7
CCNc1ccc(S(=O)(=O)N(C)C)cc1NCC(=O)Nc1ccc(F)c(Cl)c1,nt,-1,nt,nt,nt,nt
COc1ccc(OC)c(C2=Nn3c(nnc3-c3ccncc3)SC2)c1,nt,nt,nt,nt,nt,-5
CCOC(=O)C1CCCN(c2c(NCCCN(CC)c3ccccc3)c(=O)c2=O)C1 (stereo unspecified),35,-1,0.7,0.9,8,6
CCC(C)(C)NC(=O)CN(C(=O)c1snc(C(N)=O)c1N)c1ccc2c(c1)OCCO2,38,-3,0.6,0.4,64*,-1
O=C(COC(=O)c1cccs1)NCc1ccc2c(c1)OCO2,78*,-1,0.2,0.3,69*,-14
COC(=O)/C(=C/c1ccc(F)cc1)NC(C)=O,nt,-1,nt,nt,nt,nt
SMILES,CYP2C19 inhib,MRP-1 activ,CYP2C19 activ,CYP2C9 act,CYP2C9 inhib,MRP reversal
CC(=O)C1=C(C)NC(SCC(=O)c2ccc(C)cc2)=C(C#N)C1c1ccco1 (stereo unspecified),99*,-2,0,0,96*,-7
Oc1ccc(C2C(c3ccccc3)=NN=C(c3ccc(Cl)cc3)N2O)c(O)c1 (stereo unspecified),nt,2,nt,nt,nt,nt
CCN(CCCNC(=O)CCCN1C(=O)COc2ccc(C)cc21)c1cccc(C)c1,50*,-1,0.5,0.4,58*,-5
CC(C)Cn1c(N)c(C(=O)COC(=O)c2ccc3c(c2)OCCO3)c(=O)n(C)c1=O,60*,0,0.4,0.3,67*,-3
CN(C)c1ccc(N=C/C=C2/N(C)c3ccccc3C2(C)C)cc1,nt,-4,nt,nt,nt,nt
CCN(CC(=O)c1c(N)n(C)c(=O)n(C)c1=O)c1cccc2ccccc12,nt,-1,nt,nt,nt,nt
CNc1nc(C)c(C(=O)OCc2ccccc2)s1,85*,-1,0.2,0.5,54*,-11
O=C(Nc1cccc(C(F)(F)F)c1)N(Cc1ccc(Cl)cc1)CC(O)C(F)(F)F (stereo unspecified),48,-3,0.5,0.6,37,nt
COc1ncnc2sc(-c3ccccc3)cc12,76*,0,0.2,0.8,20,-4
COC(=O)Cc1cc(=O)[nH]c(/N=C(/NC(=O)c2ccccc2)Nc2ccccc2C)n1,nt,nt,nt,nt,nt,4
CC(=O)Nc1ccc(S(=O)(=O)N(C)CC(=O)OCC(=O)Nc2ccc3c(c2)OCO3)cc1,nt,0,nt,nt,nt,nt
COc1ccc2nc(NCCO)[nH]c2c1,-14,-1,1.1,1.1,-8,-3
O=C1CSC(c2ccccc2F)N1c1ccccc1 (stereo unspecified),nt,-4,nt,nt,nt,10
COC(=O)CCC(=O)c1oc2ccc(Cl)cc2c1NC(=O)CCCN1C(=O)c2ccccc2C1=O,67*,-2,0.3,0.2,80*,3
O=C(CSc1nc2cc3ccccc3cc2[nH]1)Nc1ccc(F)cc1,37,2,0.6,0.3,69*,-11
COc1ccc(S(=O)(=O)N2CCN(CC(=O)Nc3ccc(C)c(F)c3)CC2)cc1,82*,-7,0.2,1.2,-18,-13
COC(=O)c1sc2ccccc2c1-n1cccc1C(=O)C(=O)Nc1ccc(OC)cc1,42,-3,0.6,0,101*,nt
O=C(Nc1ccncc1)C1c2ccccc2Oc2ccccc21,97*,-2,0,0,98*,3
CNC(=O)Nc1cccc(C(F)(F)F)c1,nt,0,nt,nt,nt,8
CCC1CCCCN1C(=O)CSc1nnc(-c2cccs2)o1 (stereo unspecified),98*,-3,0,0.8,20,8
COc1ccc(C(=O)n2nnc3ccccc32)cc1Br,5,0,1,1,5,5
CC1CN=C(c2cccn2Cc2ccc(F)cc2Cl)O1 (stereo unspecified),42,-3,0.6,1,2,11
Cc1nnc(NC(=O)C2CCCN(S(=O)(=O)c3ccccc3C(F)(F)F)C2)s1 (stereo unspecified),51*,-1,0.5,0.4,62*,-16
O=C(CN(C(=O)C1COc2ccccc2O1)c1ccccc1)NCC1CCCO1 (stereo unspecified),51*,-1,0.5,0.9,8,-3
CCOc1ccc(NC(=O)CSc2nnc(-c3ccncc3)n2CC2CCCO2)cc1 (stereo unspecified),29,-1,0.7,0.5,49,9
SMILES,CYP2C19 inhib,MRP-1 activ,CYP2C19 activ,CYP2C9 act,CYP2C9 inhib,MRP reversal
CCOC(=O)C1=NNC2(c3ccc(Cl)cc3)C(=O)N(c3ccc(C)cc3)C(=O)C12 (stereo unspecified),nt,-1,nt,nt,nt,nt
Cn1c(=O)c2c(nc(OCc3ccc4c(c3)OCO4)n2Cc2ccccc2Cl)n(C)c1=O,56*,-2,0.4,0.9,10,nt
CCOC(=O)CCc1c(C)c2ccc(OCC(=O)N(CC)CC)c(C)c2oc1=O,34,-1,0.7,0.5,51*,1
Cc1ccc(C(c2nnnn2C2CCCC2)N2c3ccccc3CC2C)cc1 (stereo unspecified),nt,-2,nt,nt,nt,nt
O=C(CC1CCCCC1)N1CCCC(c2nc(-c3ccc(S(=O)(=O)N4CCCC4)cc3)no2)C1 (stereo unspecified),30,-2,0.7,0.4,60*,nt
S=C(NCc1ccccn1)Nc1ccc(Cl)c(Cl)c1,51*,-2,0.5,0.8,25,nt
CCN(CC)S(=O)(=O)c1cc([N+](=O)[O-])ccc1NNC(=O)Nc1ccc(Cl)c(Cl)c1,12,-5,0.9,0.3,74*,1
CC1CCN(C(=O)CSc2nnc(Cc3cc(=O)[nH]c(=O)[nH]3)n2-c2ccc(Cl)cc2)CC1,8,-2,0.9,1,4,1
CCOC(=O)N1CCN(C(=O)/C(=C/c2ccc(OC)cc2)NC(=O)c2ccccc2)CC1,72*,-1,0.3,0.2,77*,nt
N#Cc1c(N)nc2c3c(sc(=N)c2c1N)NC(=O)CC3c1ccccc1 (stereo unspecified),73*,-6,0.3,0.9,12,nt
